For 39 molecules, growth results are on record in PubChem BioAssay (NCI).

Compounds without any hit were thinned out: in the full panel of roughly 83,000, 20% have a hit.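 Plates (96-well) were seeded with cells, treated with compound at one concentration, and incubated for 48 hours before percent growth was determined.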 Activity calls are given as the source filed them. The calls were made as follows: active = growth percent below 10; inactive = the rest.

This test relates to COLO 205 colon. Description: NCI-60 one-dose screen, 48 h (100 = growth as untreated, 0 = no growth, -100 = all killed). The conditions noted are these: 10 µM unless noted.
For the molecule `Oc1c(N=Nc2nn[nH]n2)ccc2ccccc12`, the growth was 54% (inactive). Regarding `CCN1CCN(c2nc(NNC(=O)Cc3ccccc3)nc(N3CCN(C(c4ccccc4)c4ccccc4)CC3)n2)CC1`, the growth is -41.3% (active). Regarding `COc1cc(-c2nnc(-c3nc(-c4cc(OC)c(OC)c(OC)c4)n4ccccc34)o2)ccc1N`, the growth was 88.7% (inactive). With `CCOc1cc(/C=C/C(=O)CC(=O)/C=C/c2ccc(OC(=O)CNCCN(CC)CC)c(OCC)c2)ccc1OC(=O)CNCCN(CC)CC`, the growth was -51.3% (active). As for `Nc1ccc2c(c1Br)Cc1ccccc1-2`, the growth was 99.2% (inactive). For the molecule `CCOC(=O)C1=CCC(n2cc(C)c(=O)[nH]c2=O)O1` (centres undefined), the growth is 90.1% (inactive). For `CCCCCN(CCCCC)CCCNc1c2c(nc3ccc(Cl)cc13)CCCC2` the value was -11% (active); for `COc1ccc(-c2nnc3c4[nH]cnc4ncn23)c(OC)c1`, 32.5% (inactive). Regarding `O=C(Nc1nn2c(-c3cc(C(F)(F)F)cc(C(F)(F)F)c3)nnc2s1)C1CCCC1`, the growth is -82.5% (active). For `COc1ccc(N2CCN(CC(=O)N3CCN(c4nnc(-c5ccc(Cl)cc5)c(-c5ccc(Cl)cc5)n4)CC3)CC2)cc1` the value was 86% (inactive); for `O=C(O)c1ccc2cccnc2c1O`, -70.9% (active); for `COC(=O)[C@H]1[C@H]2C[C@@H]3c4[nH]c5cc(OC)ccc5c4CCN3C[C@H]2C[C@@H](OC(=O)/C=C/c2cc(OC)c(OC)c(OC)c2)[C@@H]1OC`, 67.6% (inactive). On to `COc1ccc2nc(-c3ccc(Cl)cc3)cc(-c3nnc(SCC(=O)Nc4ccc(C(C)=O)cc4)n3-c3ccccc3)c2c1`, for which the growth is 101% (inactive).

Turning to `COc1cc(/C=C/C(=O)C(C(=O)/C=C/c2ccc(OC(=O)CCNC34CC5CC(CC(C5)C3)C4)c(OC)c2)C(=O)CCNC23CC4CC(CC(C4)C2)C3)ccc1OC(=O)CCNC12CC3CC(CC(C3)C1)C2` (centres undefined), the growth was 17.7% (inactive). For the molecule `N#Cc1ccccc1C#Cc1ccccc1C#Cc1ccc(OCCCCCCOc2ccc(C#Cc3ccccc3C#Cc3ccccc3C#N)cc2)cc1`, the growth was 119% (inactive). Take `O=CNc1ccc2c(c1)Cc1cc([N+](=O)[O-])ccc1-2`: the growth is 1.14% (active). As for `N#CC(C#N)C(C#N)C#N`, the growth is 99.3% (inactive). Turning to `N/C(=N\c1nc2ccccc2s1)NC(=O)Nc1ccccc1Cl`, the growth was -44.4% (active).

Turning to `O=c1c2c(=NCCCN3CCCC3)cc3c(=O)n(CCCN4CCCC4)c(=O)c4c(NCCCN5CCCC5)cc(c(O)n1CCCN1CCCC1)c2c4-3`, the growth was -68.4% (active). For `C/C(=C\CCc1ccsc1)CC/C=C(\C)CCCN1CCSCC1` the value was 85.6% (inactive); for `COc1ccc(CC(=O)Nc2nn3c(-c4cc(C(F)(F)F)cc(C(F)(F)F)c4)nnc3s2)cc1`, 104% (inactive); for `CCCCCCCCCCNCCSS(=O)(=O)O`, 116% (inactive). On to `O=C(Nc1ccccc1)c1cc(-n2cnc([N+](=O)[O-])c2)cc(-n2cnc([N+](=O)[O-])c2)n1`, for which the growth was 97.4% (inactive). For `O=C1/C(=C/c2ccc(F)cc2)Cc2ccccc21` the value was 115% (inactive); for `CCN(CC)c1ccc(N=C2C=CC(=O)C=C2NC(C)=O)cc1`, 96.8% (inactive); for `C[C@H](C(=O)N[C@@H](Cc1ccc(-c2ccccc2)cc1)C(=O)NC1CC(C)(C)N(C)C(C)(C)C1)c1ccc(-c2ccccc2)c(F)c1`, -69.6% (active). For `CSc1nc2nc3c(nc2c(=O)n1C)C(=O)c1ccccc1C3=O`, the growth is -86.2% (active). As for `O=C(C(=O)c1cc(Br)ccc1O)c1cc(Br)ccc1O`, the growth is 100% (inactive). For `O=C1CSC(c2ccccc2O)N1c1nnc(Cn2ccnc2)o1` (centres undefined) the value was 92.6% (inactive); for `COc1cccc(N2CCN(CC(=O)N3CCN(c4nnc(-c5ccc(Cl)cc5)c(-c5ccc(Cl)cc5)n4)CC3)CC2)c1`, 78.6% (inactive); for `NC(=O)NS(=O)(=O)c1ccc(N2N=C(C(F)(F)F)CC2c2cc(C(F)(F)F)cc(C(F)(F)F)c2)cc1` (centres undefined), 99.8% (inactive).

Consider `CC(=O)N1N=C(c2ccc(C(F)(F)F)cc2)CC1c1ccc2c(c1)OCO2` (centres undefined), for which the growth was 100% (inactive). For `CCOc1cc(/C=C/C(=O)C(C(=O)/C=C/c2ccc(OC(=O)CNc3nnc(C)s3)c(OCC)c2)C(=O)CNc2nnc(C)s2)ccc1OC(=O)CNc1nnc(C)s1` the value was -55% (active); for `CC(C)N(Cc1ccccc1)c1c(S)ssc1=S`, -40.1% (active); for `Nc1ccccc1-c1ccn[nH]1`, 86.6% (inactive). As to `FC(F)(F)c1cc(-c2nnc3n2N=C(N2CCCC2)CS3)cc(C(F)(F)F)c1`, the growth was 98.1% (inactive). Turning to `COc1c(O)cc2c(c1CC=C(C)C)OC(=O)c1c(cc(O)c(CC=C(C)C)c1O)O2`, the growth is 107% (inactive). With `Fc1ccc(-c2nn3c(-c4cc(C(F)(F)F)cc(C(F)(F)F)c4)nnc3s2)cc1`, the growth was 73.1% (inactive). On to `COc1ccc2c(c1)c(CC(=O)[Se]C)c(C)n2C(=O)c1ccc(Cl)cc1`, for which the growth is 50.1% (inactive).
